Screening results from PubChem.
ROS inducer = raises reactive oxygen species in U2OS cancer cells | 2% of 46,000 active | U2OS ROS induction, H2DCF-DA fluorescence | AID 624156 | ROS induction (% of piperlongumine), % at 10 µM; in the data active = ROS induction above about 79%, passing the limit was not always enough;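 also: 0% = DMSO vehicle median and 100% = reference compound median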
YB-1 expression = YB-1 expression inhibition; 0.37% of 30,000 active; delta delta Cp (YB-1 minus CDIP) (concentration not given with the values); U2OS, qRT-PCR YB-1 vs CDIP delta delta Cp, 16 h; hits give high values; zero = DMSO, each unit about twofold;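 active = delta delta Cp rounded down to an integer at or above 3, about 3 SD of DMSO wells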;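 also: higher means less YB-1 transcript or more CDIP transcript relative to DMSO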
Numbers without * were called inactive. Only some compounds are listed: those with a hit (about 2.1% of all), similar ones and a draw of the others.

What do the screens show for `COc1ccc(C2=NN(S(C)(=O)=O)C(c3ccc(C)cc3)C2)cc1` (stereo unspecified)?
ROS inducer: 32.9; YB-1 expression: 0.0476

How did CC(C)Cn1c(CN(Cc2ccccc2)Cc2ccccc2)nc2c1c(=O)[nH]c(=O)n2C do in these assays?
ROS inducer: -9.9

What do the screens show for `O=C(Nc1ccccc1C(=O)O)c1ccccc1Cl`?
ROS inducer: 16.7

What do the screens show for `COc1ccc(S(=O)(=O)Nc2cccc3c2O[C@H](CN(C)Cc2ccc(-c4ccccc4)cc2)[C@H](C)CN([C@H](C)CO)C3=O)cc1`?
ROS inducer: 95.6*; YB-1 expression: -0.0955

What do the screens show for `Cc1cc(C)nc(NS(=O)(=O)c2ccc(Nc3nc(-c4ccc(F)cc4)cs3)cc2)n1`?
ROS inducer: 10.5

What do the screens show for `COc1cc(OC)c(NC(=O)c2c(C)nn(-c3ccccc3)c2-n2cccc2)cc1Cl`?
ROS inducer: 26.2

What do the screens show for `Cc1ccc(CSc2nc3ccccc3c(=O)n2-c2ccc(C(=O)N3CCOCC3)cc2)cc1`?
ROS inducer: 9.9

Results for Cc1ccc(-c2nn(CCC(=O)O)cc2/C=C2\SC(N)=NC2=O)cc1 ?
ROS inducer: 0.8

How did O=C(COc1ccc(Br)cc1)NCC1CCCO1 (stereo unspecified) do in these assays?
ROS inducer: 5.6; YB-1 expression: 9.52*

What do the screens show for `CCCN(CCC)C(=O)c1ccc(CNS(=O)(=O)c2ccc(F)cc2)cc1`?
ROS inducer: -13.4

Results for Cc1noc(COc2ccccc2)c1C(=O)Sc1ccc(F)cc1F ?
ROS inducer: 3.6; YB-1 expression: 0.223

Results for COc1cc(C(=O)OCC2(O)COC(OCC3OC(Oc4c(OC)cc(CO)cc4OC)C(O)C(O)C3O)C2O)cc(OC)c1O (stereo unspecified) ?
ROS inducer: -5.4; YB-1 expression: 7.15*

Results for C[C@@H]1CN([C@H](C)CO)C(=O)Cc2cc(NC(=O)Cc3cn(C)c4ccccc34)ccc2O[C@@H]1CN(C)Cc1ccc(-c2ccccc2)cc1 ?
ROS inducer: 109.1*; YB-1 expression: -0.119

Results for Cc1cc(C2(c3cc(C)c(N)c(C)c3)CCCCC2)cc(C)c1N ?
ROS inducer: 1.0; YB-1 expression: -0.433

What do the screens show for `Cc1cc(C)c(C#N)c(SCCS(=O)(=O)c2nc3ccccc3s2)n1`?
ROS inducer: 140.9*

Results for COc1cc2c(cc1OC)CN(C(=O)[C@H]1[C@@H]3C(=O)O[C@@H](c4ccccc4)[C@@H](c4ccccc4)N3[C@@H](c3ccccc3OCCO)[C@]13C(=O)Nc1ccc(C#CCCO)cc13)CC2 ?
ROS inducer: 120.1*; YB-1 expression: -0.562

How did Nc1c(C(=O)NCCC2=CCCCC2)nnn1-c1cccc(C(F)(F)F)c1 do in these assays?
ROS inducer: -11.9

What do the screens show for `CCCc1cc(NCCc2ccccc2)n2c(nc3ccccc32)c1C#N`?
ROS inducer: 91.9*

Results for C[C@@H]1CN([C@H](C)CO)C(=O)Cc2cc(NC(=O)CCCCCC(=O)Nc3ccccc3N)ccc2O[C@@H]1CN(C)Cc1ccncc1 ?
ROS inducer: -1.2; YB-1 expression: -0.242

How did CCc1ccc(C2C3=C(CCCC3=O)Nc3c2c(=O)n(C)c(=O)n3C)cc1 (stereo unspecified) do in these assays?
ROS inducer: -1.7

What do the screens show for `COC(=O)CCn1cnc(-c2ccccc2)c1-c1ccccc1`?
ROS inducer: 26.3

What do the screens show for `COCCOC(=O)N1C(=O)[C@@]2(c3cc(C#Cc4ccc(OC)cc4)ccc31)[C@H](C(=O)N1CCc3cc(OC)c(OC)cc3C1)[C@H]1C(=O)O[C@H](c3ccccc3)[C@H](c3ccccc3)N1[C@@H]2c1ccccc1OCCO`?
ROS inducer: 49.9; YB-1 expression: 0.0896

What do the screens show for `COCCOC(=O)N1C(=O)[C@@]2(c3cc(C#CCCO)ccc31)[C@H](C(=O)N1CCN(c3ncccn3)CC1)[C@H]1C(=O)O[C@H](c3ccccc3)[C@H](c3ccccc3)N1[C@@H]2c1ccccc1OCCO`?
ROS inducer: 165.6*; YB-1 expression: -0.462

How did COc1cccc(-c2cnc3c(c2)C(=O)N([C@H](C)CO)C[C@H](C)[C@H](CN(C)C(=O)Nc2ccc(F)cc2)O3)c1 do in these assays?
ROS inducer: 28.9; YB-1 expression: -0.354

Results for C[C@H](CO)N1C[C@H](C)[C@H](CN(C)Cc2cccc(C(F)(F)F)c2)Oc2ncc(-c3ccccc3)cc2C1=O ?
ROS inducer: 46.6; YB-1 expression: 0.222

How did COc1ccc(-c2csc(N3CCCC3C(=O)OCc3ccccc3)n2)cc1 (stereo unspecified) do in these assays?
ROS inducer: -18.9

What do the screens show for `O=C(CSc1nc2ccccc2c2nc3ccccc3n12)NCCc1ccccc1`?
ROS inducer: 53.3

How did COc1ccc(S(=O)(=O)N(C)C[C@H]2Oc3ccc(N(C)C)cc3CC(=O)N([C@H](C)CO)C[C@H]2C)cc1 do in these assays?
ROS inducer: -6.2; YB-1 expression: -0.251

What do the screens show for `C[C@H]1CN([C@@H](C)CO)C(=O)Cc2cc(NC(=O)Nc3ccc4c(c3)OCO4)ccc2O[C@H]1CN(C)C(=O)Nc1ccc2c(c1)OCO2`?
ROS inducer: -0.4; YB-1 expression: 0.166

How did COc1ccc(S(=O)(=O)N(C)C[C@@H]2OCCCC[C@@H](C)Oc3ccc(NC(=O)Nc4ccc(C(F)(F)F)cc4)cc3C(=O)N([C@H](C)CO)C[C@@H]2C)cc1 do in these assays?
ROS inducer: 32.3; YB-1 expression: -0.0118

How did CCn1c(C)nc2c(=O)oc3ccccc3c21 do in these assays?
ROS inducer: 13.3; YB-1 expression: -0.423

Results for C[C@H](CO)N1C[C@H](C)[C@H](CN(C)C(=O)Nc2ccccc2)Oc2ncc(-c3cccc(C(F)(F)F)c3)cc2C1=O ?
ROS inducer: 98.2*; YB-1 expression: 0.0882

What do the screens show for `Cc1c(Cl)cccc1Nc1nc(N)nc(CSC(=S)N(C)C2CCCCC2)n1`?
ROS inducer: 59.9

How did COc1ccc(C#Cc2cnc3c(c2)C(=O)N([C@H](C)CO)C[C@H](C)[C@H](CN(C)C(=O)NC(C)C)O3)cc1OC do in these assays?
ROS inducer: 4.7; YB-1 expression: 0.177

How did C[C@H]1CN([C@@H](C)CO)C(=O)c2cccc(NC(=O)CCCCCC(=O)Nc3ccccc3N)c2O[C@@H]1CN(C)Cc1ccc2c(c1)OCO2 do in these assays?
ROS inducer: 107.7*; YB-1 expression: 0.0201

Results for O=C(O)c1[nH]n(-c2ccccc2)c(=O)c1/C=C1\C=Nc2ccccc21 ?
ROS inducer: 33.5

How did COc1ccc(NC(=O)Nc2ccc3c(c2)CC(=O)N([C@@H](C)CO)C[C@@H](C)[C@@H](CN(C)S(=O)(=O)c2cn(C)cn2)O3)cc1 do in these assays?
ROS inducer: 90.2*; YB-1 expression: -0.237

What do the screens show for `Cc1cc(NC(=O)C2CCCCC2C(=O)O)ccc1NC(=O)c1ccccc1` (stereo unspecified)?
ROS inducer: 126.3*

What do the screens show for `CC(CNC(=S)Nc1cccc(Cl)c1)CSc1ccc(Cl)cc1` (stereo unspecified)?
ROS inducer: 3.8

Results for COc1ccc(C2=CC(=O)N(c3ccccc3)C(c3ccccc3)O2)cc1 (stereo unspecified) ?
ROS inducer: 6.3

Results for N#Cc1ccc(C#CCOC(=O)Nc2ccc(Cl)cc2)cc1 ?
ROS inducer: -7.7

What do the screens show for `COc1cc(CCC(=O)N2CCC=CC2=O)cc(OC)c1OC`?
ROS inducer: 136.7*; YB-1 expression: 0.172
